Six1-Eya2 blk = Six1/Eya2 interaction inhibition | AlphaScreen GST-Six1/His-Eya2 binding, biochemical; stronger effect = lower value | activity change, % (concentration not given with the values) | actives 0.56% (n = 360,000); in the data active = activity change below about -65%; inconclusive = mostly about -30% to -63%
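AlphaScreen luminescence read after one hour at 37 °C in darkness. Pin-transferred compounds met GST-Six1 and His-Eya2 protein (5X stock 250 nM/500 nM) plus glutathione donor and Ni-chelate acceptor beads (5X, 50 ug/mL).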
HP1b binding inh = inhibitors of HP1-beta chromodomain binding to methylated histone tails | P83916 | Potency, µM (titrated, usually from 114 µM), actives largely listed as inhibitors | actives 0.56% (n = 390,000) | AlphaScreen HP1-beta / biotin-H3K9me3 peptide binding; note: nearly all actives have a fitted effect of over 70% in size
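Compound inhibition of the preformed complex between 50 nM HP1-beta and 50 nM biotinylated H3K9me3 peptide was read by AlphaScreen. Buffer was PBS pH 7.4 with 0.01% Tween-20. Incubations ran 30 min at room temperature, with 10 ug/mL donor/acceptor beads.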
G9a inh = inhibitors of human histone lysine methyltransferase G9a; G9a H3K9 monomethylation, AlphaScreen, 2 h; Potency, µM (titrated, usually from 102 µM), most hits filed as inhibitors; actives 8.8% (n = 350,000); Q96KQ7; note: nearly all actives have a fitted effect of over 75% in size
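G9a (20 nM) preincubated 15 min RT with compounds, then 500 nM biotinylated H3K9 peptide and 20 uM SAM added; 2 h RT reaction. Monomethyl-H3K9 product detected by AlphaScreen with anti-H3K9me1 antibody, streptavidin donor and anti-rabbit IgG acceptor beads.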
JMJD2A Tudor = inhibitors of human JMJD2A Tudor domain | O75164 | AlphaScreen JMJD2A-Tudor / H3K4me3 peptide binding | Potency, µM (highest dose often 114 µM), actives largely listed as inhibitors | actives 4.4% (n = 390,000) | AID 504339; note: nearly all actives have a fitted effect of over 50% in size
BAZ2B inh = inhibitors of human BAZ2B bromodomain | Potency, µM (highest dose often 114 µM), hits mostly inhibitors | AID 504333 | AlphaScreen BAZ2B-H3K14Ac peptide displacement | actives 4.4% (n = 360,000); note: nearly all actives have a fitted effect of over 60% in size
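Complex of BAZ2B and biotin-H3K14Ac (50 nM apiece) forms over 30 min at RT, then faces library compounds up to 110 uM for another 30 min; AlphaScreen beads added, 20 min dark incubation, luminescence read.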
CtBP-E1A inh = inhibitors of CtBP/E1A interaction; AID 651724; activity change, % (test concentration not listed); AlphaScreen GST-E1A/His-CtBP binding, 1536-well; stronger effect = lower value; actives 0.49% (n = 340,000); in the data active = activity change below about -65%; inconclusive = mostly about -30% to -63%
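GST-E1A and His-tagged CtBP (125 nM each as 5X stock) were preincubated with pin-transferred compound for 2 h at 37 °C in the dark, then glutathione donor and nickel acceptor beads were added for 1 h before AlphaScreen reading.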
A number is an active result; [ ] = another dose, or the depositor's remark. Compounds with a hit are over-represented: about 10% of the library has one in this group of screens. Unless noted, calls come from the whole dose curve; as a rule, active = well fitted inhibition curve with a large enough effect; inconclusive = small, poorly fitted or top-dose-only effect; inactive = no such curve, though single readings can be large or run the other way.

Results for CCOC(=O)c1nnn(-c2ccc([N+](=O)[O-])cc2[N+](=O)[O-])c1C ?
Six1-Eya2 blk: inactive; HP1b binding inh: inactive; G9a inh: inactive; JMJD2A Tudor: inactive; BAZ2B inh: inactive; CtBP-E1A inh: -66

What do the screens show for `Cc1ccc(-c2nc3ccccc3o2)cc1NC(=S)NC(=O)/C=C/c1ccco1`?
Six1-Eya2 blk: inactive; HP1b binding inh: inactive; G9a inh: inconclusive; JMJD2A Tudor: inconclusive; BAZ2B inh: inactive; CtBP-E1A inh: inactive

Results for CC(=NNc1nc2ccccc2o1)c1ncccn1 ?
Six1-Eya2 blk: -90; HP1b binding inh: inactive; JMJD2A Tudor: 10µM; CtBP-E1A inh: inactive

Results for CCc1nnc2c3ccccc3nc(Nc3ccc(F)cc3C)n12 ?
HP1b binding inh: inactive; G9a inh: inactive; JMJD2A Tudor: inactive; BAZ2B inh: inactive

Results for Cc1cc(C)cc(CN2C(=O)NC3(CCCCCC3)C2=O)c1 ?
Six1-Eya2 blk: inactive; HP1b binding inh: inactive; G9a inh: inactive; JMJD2A Tudor: inactive; BAZ2B inh: inactive; CtBP-E1A inh: inactive

What do the screens show for `N#Cc1c(Nc2ccccc2C(F)(F)F)s[nH]c1=O`?
Six1-Eya2 blk: inactive; HP1b binding inh: inactive; G9a inh: 14.1µM; JMJD2A Tudor: inactive; BAZ2B inh: inactive; CtBP-E1A inh: inactive

How did CN1CCN(c2ccc(S(=O)(=O)N3CCCCC3)cc2NC(=O)Cc2c(F)cccc2Cl)CC1 do in these assays?
Six1-Eya2 blk: inactive; HP1b binding inh: inactive; G9a inh: 45µM; JMJD2A Tudor: inactive; BAZ2B inh: inactive; CtBP-E1A inh: inactive

How did Cc1cc(C)c(C)c(OCCOCCNCc2ccccc2)c1 do in these assays?
Six1-Eya2 blk: inactive; HP1b binding inh: inactive; G9a inh: inconclusive; JMJD2A Tudor: 79µM; BAZ2B inh: inconclusive; CtBP-E1A inh: inactive

How did Cc1c(C=O)c2ccccn2c1C(=O)c1ccccc1Cl do in these assays?
Six1-Eya2 blk: inactive; HP1b binding inh: inactive; G9a inh: inactive[2.33 µM]; JMJD2A Tudor: inactive; BAZ2B inh: inactive; CtBP-E1A inh: inactive

How did CCc1ccccc1NS(=O)(=O)c1ccc2c(c1)CCCN2C(=O)C1CCC1 do in these assays?
HP1b binding inh: inactive; G9a inh: inactive; JMJD2A Tudor: inactive; BAZ2B inh: inactive

Results for CC1(C)CC(=O)C=C(c2cccc3c2sc2ccccc23)C1 ?
Six1-Eya2 blk: inactive; HP1b binding inh: inactive; G9a inh: inactive[0.501 µM]; JMJD2A Tudor: inactive; BAZ2B inh: inactive; CtBP-E1A inh: inactive

Results for COc1ccccc1NS(=O)(=O)c1ccc(Cl)c(NC(=O)C(C)N2C(=O)c3ccccc3C2=O)c1 (stereo not drawn) ?
Six1-Eya2 blk: inactive; HP1b binding inh: inactive; G9a inh: 50.1µM; JMJD2A Tudor: inactive; BAZ2B inh: inactive; CtBP-E1A inh: inactive

What do the screens show for `CCOC(=O)N1CCN(S(=O)(=O)CCNC(=O)c2ccccc2)CC1`?
Six1-Eya2 blk: inactive; HP1b binding inh: inactive; G9a inh: inactive; JMJD2A Tudor: inactive; BAZ2B inh: inactive; CtBP-E1A inh: inactive

Results for COc1cc(CN2CCC(C(=O)N3CCN(c4ccccc4F)CC3)CC2)ccc1O ?
Six1-Eya2 blk: inactive; HP1b binding inh: inconclusive; G9a inh: 14µM; JMJD2A Tudor: 2.5µM; BAZ2B inh: 56µM; CtBP-E1A inh: inactive

How did CCOc1ccc(C(=O)OCC(=O)Nc2cccnc2Cl)cc1OCC do in these assays?
Six1-Eya2 blk: inactive; HP1b binding inh: inactive; JMJD2A Tudor: inactive; CtBP-E1A inh: inactive

Results for Cc1cccc(NC(=O)CN(C)S(=O)(=O)c2ccc3c(c2)c(=O)n(C)c(=O)n3C)c1C ?
HP1b binding inh: inactive; G9a inh: inactive; JMJD2A Tudor: inactive; BAZ2B inh: inactive

Results for Cc1ccc(C2CC(c3cccs3)=NN2C(=O)c2ccco2)o1 (stereo not drawn) ?
Six1-Eya2 blk: inactive; HP1b binding inh: inactive; G9a inh: 35µM; JMJD2A Tudor: inconclusive; BAZ2B inh: inconclusive; CtBP-E1A inh: inactive
